Screening results: PubChem, several laboratories
Kir21 inh: inhibitors of mouse Kir2.1 inward-rectifier potassium channel | Inward rectifier potassium channel 2 (Mus musculus), P35561 | HEK293-Kir2.1, FluxOR thallium flux fluorescence; active compounds read low | B-score at 10 µM | 310,000 tested, 0.85% active;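 active = fluorescence ratio B-score at or below minus 3 SD of library scores, with starting-brightness B-score within 2 SD, cut at about -4.2 in these data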;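 note: channel flux triggered by added potassium and thallium sulfate stimulus; B-score of peak minus minimum fluorescence over baseline after thallium stimulus; more negative B-score means stronger Kir2.1 block with less thallium influx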
H9c2 TAG inh: inhibitors of triacylglycerol accumulation, primary screen, cell-based, uHTS, fluorescence, H9c2; 230,000 tested, 0.66% active; inhibition, % at 12.5 µM; H9c2 cells, Nile Red lipid (TAG) fluorescence; cells loaded with 200 µM oleic acid;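 active = pattern-corrected inhibition of lipid staining of at least 50% with the nuclear-stain viability signal not falling by more than 50%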;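 note: 0% = DMSO wells and 100% = triacsin C control wells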
CHT inh: inhibitors of human choline transporter CHT; High affinity choline transporter 1 (Homo sapiens), Q9GZV3; CHT-expressing cells, membrane potential dye, choline response; active compounds read low; B-score at 10 µM; 310,000 tested, 0.86% active;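 active = B-score over 3 SD under the library average, and starting fluorescence ratio not unusually high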;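 note: choline stimulus applied at its EC90 after an EC20 pre-addition; B-score computed on integrated fluorescence ratio after choline addition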
Target sequence (Q9GZV3 whole entry, looked up): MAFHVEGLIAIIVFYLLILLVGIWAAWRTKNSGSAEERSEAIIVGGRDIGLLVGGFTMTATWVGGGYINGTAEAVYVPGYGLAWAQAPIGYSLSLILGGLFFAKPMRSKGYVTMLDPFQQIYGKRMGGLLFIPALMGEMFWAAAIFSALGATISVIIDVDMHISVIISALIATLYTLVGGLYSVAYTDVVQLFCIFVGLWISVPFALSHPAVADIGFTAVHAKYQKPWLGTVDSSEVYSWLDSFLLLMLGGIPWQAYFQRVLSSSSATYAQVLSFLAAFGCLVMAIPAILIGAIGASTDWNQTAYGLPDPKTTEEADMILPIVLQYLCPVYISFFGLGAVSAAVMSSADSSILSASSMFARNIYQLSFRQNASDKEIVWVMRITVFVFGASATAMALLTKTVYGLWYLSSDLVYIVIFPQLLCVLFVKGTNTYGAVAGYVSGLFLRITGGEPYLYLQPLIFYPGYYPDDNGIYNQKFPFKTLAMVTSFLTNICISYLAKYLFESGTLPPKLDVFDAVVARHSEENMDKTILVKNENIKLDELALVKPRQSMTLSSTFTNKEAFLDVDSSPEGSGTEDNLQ
CHT allo act: CHT positive allosteric modulators, primary screen, cell-based, membrane potential dye, choline EC20; High affinity choline transporter 1 (Homo sapiens), Q9GZV3; CHT-expressing cells; active compounds read high; LV-AA mutant CHT in HEK293 cells; B-score at 10 µM; 310,000 tested, 0.49% active; AID 488977, 2010;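 active = initial fluorescence not abnormally high and integrated response B-score, plate-corrected, over 3 SD above library mean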
CHT inh conf: CHT inhibitors, confirmation, cell-based, membrane potential dye, duplicate | 2,400 tested, 70% active | CHT-expressing cells, choline membrane potential dye; LV-to-AA substituted CHT, HEK293 cells | shares compounds with CHT inh | CHT activity remaining % of control (active compounds read low), % at 10 µM;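 active = choline transporter activity left, mean of duplicates at 10 µM, below buffer-only control mean minus 3 SD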;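 note: depolarization triggered by choline at its EC90 following an EC20 pre-addition; 0% = hemicholinium-3 full block and 100% = buffer-only control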
HEK293 CHT ctr: membrane potential effects in parental HEK293, counter-screen for CHT inhibitor project, cell-based, membrane potential dye. AID 493222, 2011. shares compounds with CHT inh. choline response; active = decrease or increase beyond buffer ±3SD. membrane potential ratio readout (active if shifted either direction beyond buffer ±3SD; no single direction) at 10 µM. 2,400 tested, 4% active;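 note: parental cells lack the transporter so any hit is non-specific; ratio is peak minus trough fluorescence over baseline after EC90 choline challenge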
Active calls of the source: *; i = inactive; / = no result shown. Compounds with a hit are over-represented: about 2% of the library has one in this group of screens.

SMILES	Kir21 inh	H9c2 TAG inh	CHT inh	CHT allo act	CHT inh conf	HEK293 CHT ctr
O=CN1CCN(S(=O)(=O)c2ccc(Cl)c(C(=O)O)c2)CC1	1.6	12	i	i	/	/
CN(C(=O)COC(=O)Cc1ccc(Cl)cc1)C1CCCCC1	/	2	/	/	/	/
O=C(COC(=O)c1ccco1)NC(c1ccccc1)c1ccccc1	-2.6	-16	-14*	i	i	i
Cc1nnsc1C(=O)NC(C)c1ccccc1 (configuration not stated)	1.2	8	i	i	/	/
Cc1cc[n+](CC(=O)c2ccc(NC(=O)c3ccccc3)cc2)c2ccccc12	0.02	-26	i	i	/	/
O=[N+]([O-])c1cc([N+](=O)[O-])c2c(=Nc3ccccc3)n(-c3ccccc3)n(O)c2c1	-0.25	26	-6.2*	i	61%*	i
Fc1ccc(NC(=S)Nc2ccc(F)c(Cl)c2)cc1Cl	-5.4*	-23	-6.1*	i	36%*	i
CN(C)CCN(C(=O)c1ccc2c(c1)CCCC2)c1nc2c(F)cccc2s1	1.2	13	i	i	/	/
NC(=O)CCCn1c(C(=O)c2cc(Cl)c(N)c(Cl)c2)c2ccc([N+](=O)[O-])cc2[n+]1[O-]	1.4	-18	-8.8*	i	17%*	i
O=C(O)c1cnn(-c2nc(-c3ccc(Br)cc3)cs2)c1C(F)(F)F	0.95	/	-8.9*	i	i	i
O=[N+]([O-])c1ccc(O)c(CSc2nnnn2-c2ccccc2)c1	-0.57	2	-6.1*	i	30%*	i
Cc1cc(NC(=O)CSc2nc(-c3ccco3)cc(C(F)(F)F)n2)n(-c2ccccc2)n1	0.01	5	i	i	/	/
CC(C)COCC(CN(Cc1ccccc1)c1ccccc1)N1CCCC1 (configuration not stated)	-6.3*	-4	-5.2*	i	i	i
CCOC(=O)c1c(C)nc2ccc(Cl)cc2c1-c1ccccc1	-3.2	/	i	i	/	/
O=C1CCCC(=O)C1C(=O)C1CCN(S(=O)(=O)c2ccccc2)CC1	0.1	2	i	i	/	/
CNCC(=O)N1CCN(c2ncc(C(F)(F)F)cc2Cl)CC1	0.15	-1	i	i	/	/
O=S(=O)(NC1CCCCC1Nc1ccc(Cl)cc1)c1ccccc1 (configuration not stated)	0.18	/	i	i	/	/
Cc1ccc2nc(Cl)c3cc(C(=O)NCCCN4CCCC4)sc3c2c1	0.46	27	i	i	/	/
C/C=C/c1ccc(OCCOc2cc(C=O)ccc2OC)c(OC)c1	1.2	-7	i	i	/	/
CN1CCN(C(=S)c2ccc(-c3cc(Cl)ccc3Cl)o2)CC1	-0.48	-2	-9.7*	i	i	i
CCn1c(COc2ccc(OC)cc2)nc2ccccc21	-0.18	-30	-5.2*	i	i	i
CC(=O)C1=C(O)C(=O)N(Cc2ccccc2)C1c1ccc(F)cc1 (configuration not stated)	-0.93	/	i	i	/	/
Cc1ccc(CNc2ccc3nnc(-c4ccccc4)n3n2)cc1	0.32	7	i	i	/	/
CCCc1nc2oc3c(NCC4CCCO4)ncnc3c2c2c1COC(C)(C)C2 (configuration not stated)	0.97	/	-8.1*	i	16%*	i
COc1ccccc1C(=O)Nc1ccc(C(=O)c2ccccc2)cc1	1.9	-3	-6.5*	i	i	i
SMILES	Kir21 inh	H9c2 TAG inh	CHT inh	CHT allo act	CHT inh conf	HEK293 CHT ctr
COc1ccc(C(C)(C)C)cc1NC(=O)CCN1C(=O)NC(C)(C)C1=O	/	-9	/	/	/	/
CCCn1c(SCC(=O)c2cc(C)n(-c3ccc4c(c3)OCO4)c2C)n[nH]c1=O	-6.7*	/	-5.5*	i	i	i
Cc1cccc2sc(N(CCCN(C)C)C(=O)c3ccc(Cl)s3)nc12	-5.4*	-2	-6.8*	i	27%*	i
Cc1ccc(S(=O)(=O)N2CCC(=O)N(CCOC(=O)NCc3ccccc3)CC2)cc1	/	/	i	i	/	/
CCN(CC(=O)Nc1ccc2c(c1)CCC2)Cc1nc2ccccc2c(=O)[nH]1	0.89	13	-5.1*	i	i	i
CCOC(=O)c1c(NC(=O)CSc2ncn[nH]2)sc(C)c1C	0.44	-2	-6.7*	i	i	i
CC1CCN(CCNC(=O)CCS(=O)(=O)c2ccc(Br)cc2)CC1	/	5	-5.3*	i	i	i
Cc1ccc(S(=O)(=O)N2CCN(C(=O)CN3CCOCC3)C2C(C)C)cc1 (configuration not stated)	0.16	/	i	i	/	/
C/C(=N\NS(=O)(=O)c1ccc(Cl)c([N+](=O)[O-])c1)c1cc2ccccc2o1	2	/	-7.5*	i	71%*	i
CCN(CC)CCCC(C)NC(=O)c1c(NC(=O)c2ccccc2)sc2c1CCCC2 (configuration not stated)	0.65	/	-7.6*	i	39%*	i
O=C(NC1CCCCC1)N1CCN(S(=O)(=O)c2ccc(F)cc2)CC1	-0.64	-9	i	i	/	/
COc1ccc(-c2nc(C=O)cs2)cc1	0.22	-20	-5.5*	i	23%*	i
Nn1c(Cc2ccccc2F)nnc1SCC(=O)Nc1cccc(S(=O)(=O)NC2=NCCCCC2)c1	1.9	3	-6.1*	i	i	i
O=C(OCCCOc1ccc(F)cc1)c1ccc(O)cc1O	-0.05	-22	-6*	i	49%*	i
COCCNS(=O)(=O)c1ccc(C)c(C)c1C	0.9	-1	i	i	/	/
Cc1ccc(-c2csc3nc4c5ccccc5c(NCCCN5CCOCC5)nn4c(=O)c23)cc1	-0.86	/	i	i	/	/
COc1ccc(C(=O)C[n+]2ccc3c(c2)nc(-c2ccccc2)n3C)cc1	0.42	/	i	i	/	/
Cc1ccc(Cn2c(=N)n(CC(O)COc3ccccc3)c3ccccc32)cc1 (configuration not stated)	-8.5*	/	-8.2*	i	38%*	i
O=C(CN1C(=O)NC2(CCCC2)C1=O)Nc1ccc(F)c([N+](=O)[O-])c1	0.2	/	i	i	/	/
Cc1ccc(NC2=C/C(=N\S(=O)(=O)c3cccs3)c3ccccc3C2=O)c(C)c1	0.75	154	i	i	/	/
CC1CCN(C(=O)Cn2c(=O)c3cccn3c3ccccc32)CC1	-1.2	/	i	i	/	/
O=C(NNC(=S)Nc1cccc(C(F)(F)F)c1)c1ccccc1Cl	0.04	/	-5.8*	i	i	i
